Inconclusive results are not listed. Calls of active or inactive are those of the source. Rule for the calls: active = hit-call score of the fitted dose curve at least 0.9, where 1 is the maximum; inconclusive = response in the unintended direction; inactive = score below 0.9.
Experiments:
[1] = Tanguay_ZF_120hpf_JAW_legacy: (Legacy) Oregon State University Tanguay Lab 120 Hour Post-fertilization zebrafish Assay for Jaw Malformation (AID 2283638);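 for AC50: active means more embryos with jaw malformation than DMSO controls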
Method in brief: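 Tropical 5D wild-type embryos, dechorionated with pronase at 4 hpf, were placed singly per well at 6 hpf and statically exposed at 28C until 120 hpf (0.64% DMSO final). Jaw malformation scored as present/absent by brightfield microscopy at 120 hpf, analyzed relative to DMSO.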

[2] = Tanguay_ZF_120hpf_PE_legacy: (Legacy) Oregon State University Tanguay Lab 120 Hour Post-fertilization zebrafish Assay for Pericardial Edema (AID 2283640);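 for AC50: potency for increased incidence of pericardial edema versus DMSO baseline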
Method in brief: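 Tropical 5D wild-type zebrafish embryos were exposed statically to 120 hpf at 28C, sealed and foil-covered, in 0.64% DMSO final. Pericardial edema was scored present/absent by brightfield microscopy; dead embryos were not scored.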

[3] = Tanguay_ZF_120hpf_BRAI_legacy: (Legacy) Oregon State University Tanguay Lab 120 Hour Post-fertilization zebrafish Assay for Brain Malformation (AID 2283641)
Method in brief: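 Tropical 5D wild-type zebrafish embryos were exposed statically in sealed, foil-covered plates at 28C until 120 hpf, with 0.64% (vol/vol) final DMSO. Brain malformation was scored present/absent by brightfield microscopy, relative to DMSO baseline.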

[4] = Tanguay_ZF_120hpf_SOMI_legacy: (Legacy) Oregon State University Tanguay Lab 120 Hour Post-fertilization zebrafish Assay for Somite Malformation (AID 2283647)
Method in brief: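 Tropical 5D wild-type zebrafish embryos, dechorionated with pronase at 4 hpf, were placed singly at 6 hpf and statically exposed until 120 hpf at 28C in 0.64% DMSO. Somite malformation was scored present/absent by brightfield microscopy versus DMSO.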

[5] = Tanguay_ZF_120hpf_PFIN_legacy: (Legacy) Oregon State University Tanguay Lab 120 Hour Post-fertilization zebrafish Assay for Pectoral Fin Malformation (AID 2283648);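 note: each larva judged yes or no for fin defect by brightfield with dead larvae skipped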
Method in brief: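 Tropical 5D wild-type embryos, dechorionated with pronase at 4 hpf, were placed singly in wells at 6 hpf and statically exposed until 120 hpf at 28C, sealed and dark, with 0.64% (vol/vol) final DMSO; pectoral fin malformation scored present/absent.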

[6] = Tanguay_ZF_120hpf_CFIN_legacy: (Legacy) Oregon State University Tanguay Lab 120 Hour Post-fertilization zebrafish Assay for Caudal Fin Malformation (AID 2283649)
Method in brief: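 Tropical 5D wild-type embryos, dechorionated with pronase at 4 hpf, were placed singly in wells at 6 hpf and statically exposed to compound at 28C until 120 hpf (0.64% DMSO). Caudal fin malformation was scored present/absent by brightfield microscopy.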

[7] = Tanguay_ZF_120hpf_PIG_legacy: (Legacy) Oregon State University Tanguay Lab 120 Hour Post-fertilization zebrafish Assay for Pigmentation Malformation (AID 2283650)
Method in brief: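 Tropical 5D wild-type zebrafish embryos, dechorionated with pronase at 4 hpf, were exposed singly from 6 hpf to 120 hpf statically at 28C in sealed, dark plates with 0.64% DMSO; pigmentation scored present/absent by brightfield microscopy, fitted against DMSO.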

[8] = Tanguay_ZF_120hpf_TRUN_legacy: (Legacy) Oregon State University Tanguay Lab 120 Hour Post-fertilization zebrafish Assay for Truncated Body (AID 2283655)
Method in brief: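 Tropical 5D wild-type embryos, dechorionated with pronase at 4 hpf, were placed singly in wells at 6 hpf and statically exposed at 28C until 120 hpf, final DMSO 0.64%. Truncated body was scored present/absent by brightfield microscopy.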

[9] = Tanguay_ZF_120hpf_NC_legacy: (Legacy) Oregon State University Tanguay Lab 120 Hour Post-fertilization zebrafish Assay for Notochord and Tail Malformation (AID 2283656)
Method in brief: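 Dechorionated 5D zebrafish, 1/well from 6 hpf; static exposure to 120 hpf, 28C, sealed, dark; final DMSO 0.64% v/v. NC scored binary (present/absent); dead embryos not scored. Fit vs DMSO baseline, gain direction.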

[10] = Tanguay_ZF_120hpf_TR_legacy: (Legacy) Oregon State University Tanguay Lab 120 Hour Post-fertilization zebrafish Assay for Touch Response (AID 2283667)
Method in brief: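 Tropical 5D wild-type zebrafish embryos were exposed statically in sealed, foil-covered plates at 28C until 120 hpf, with 0.64% (vol/vol) final DMSO. Touch response was scored as present or absent; embryos that died were not scored.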

[11] = Tanguay_ZF_120hpf_CIRC_legacy: (Legacy) Oregon State University Tanguay Lab 120 Hour Post-fertilization zebrafish Assay for Circulatory Malformation (AID 2283651)
Method in brief: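 Using wild-type Tropical 5D zebrafish, we exposed dechorionated embryos from 6 to 120 hpf in embryo medium with 0.64% DMSO. Circulatory defects were scored as present or absent; 5uM trimethyltin chloride served as positive control.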

[12] = Tanguay_ZF_120hpf_SWIM_legacy: (Legacy) Oregon State University Tanguay Lab 120 Hour Post-fertilization zebrafish Assay for Swim Bladder Malformation (AID 2283654);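 note: swim bladder malformation in each larva scored yes or no under brightfield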
Method in brief: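 Dechorionated Tropical 5D wild-type embryos, placed singly from 6 hpf, were statically exposed at 28C to 120 hpf with 0.64% DMSO final; swim bladder malformation was scored present/absent by brightfield microscopy, gain of signal relative to DMSO controls.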

[13] = tested on: Thyroperoxidase (TPO), gene 54314; experiment: CCTE_Simmons_AUR_rTPO: CCTE's Amplex UltraRed Assay for Thyroperoxidase (TPO) Inhibition, Simmons Lab (AID 2283662);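 for AC50: potency for loss of signal meaning inhibition of peroxidase activity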
Method in brief: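 Endpoint is decreased Amplex UltraRed fluorescence after a 30-min, 37C reaction of rat thyroid microsomes with 300 uM H2O2. Eight test concentrations (5 nM–87.5 uM final) in 0.5% DMSO, three biological replicates each.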

[14] = CCTE_Simmons_CellTiterGLO_HEK293T: Viability Assessment in CCTE's Assays for Thyroperoxidase (TPO) Inhibition, Simmons Lab (AID 2283665);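 for AC50: cells exposed to compound for 24 h before readout; actives reduce ATP signal below DMSO vehicle meaning cytotoxicity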
Method in brief: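 Cytotoxicity counter-screen: human HEK293T cells in low-serum (1% FBS) medium receive test chemical, 5 nM to 87.5 uM final, for 24 h; ATP is quantified by luciferase luminescence.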

Measured: AC50

CCN(CC)N=O
not listed: [11] | [12] | [13] | [14]
inactive: all other assays above

CNC(=O)Oc1cccc2c1OC(C)(C)C2
active: [1] 36 µM | [8] 12.6 µM
not listed: [12] | [13] | [14]
inactive: all other assays above

CS(=O)(=O)NC(=O)c1cc(Oc2ccc(C(F)(F)F)cc2Cl)ccc1[N+](=O)[O-]
not listed: [13] | [14]
inactive: all other assays above

N#CC(Br)(Br)C(N)=O
not listed: [7] | [9] | [12]
inactive: all other assays above

O=Cc1ccco1
not listed: [12] | [13] | [14]
inactive: all other assays above

[Cl-].[Cl-].[Hg+2]
active: [1] 3.12 µM | [2] 3.82 µM | [3] 1.22 µM | [4] 3.87 µM | [5] 3.5 µM | [6] 1.08 µM | [7] 1.05 µM | [11] 3.58 µM | [8] 3.83 µM | [14] 0.939 µM | [10] 1.15 µM

COP(=S)(OC)SCN1C(=O)c2ccccc2C1=O
active: [13] 12.9 µM | [14] 43.8 µM
not listed: [12]
inactive: all other assays above

Clc1ccc(Cl)c(Cl)c1
not listed: [8] | [12] | [13] | [14]
inactive: all other assays above

ClC1=C(Cl)[C@]2(Cl)[C@H]3[C@H]([C@@H]4C=C[C@H]3C4)[C@@]1(Cl)C2(Cl)Cl
not listed: [13] | [14]
inactive: all other assays above

Clc1ccccc1Cl
not listed: [13] | [14]
inactive: all other assays above
